The results in this text go back to ChEMBL document CHEMBL5724796, “Tm Shift (DSF) assay results for EUbOPEN Chemogenomics Library” (2024).

As usually defined, the ΔTm is the shift of the melting midpoint relative to a reference.

Common to all, as to conditions: Compound concentration 20.0 uM
The target of assay [1] is Tyrosine-protein kinase ABL1 (Homo sapiens) (UniProt P00519).
Assay [2] concerns the target Bromodomain-containing protein 4 (Homo sapiens) (UniProt O60885).
The target of assay [3] is Cyclin-dependent kinase 2 (Homo sapiens) (UniProt P24941).
For assay [4], the target named is Casein kinase I isoform delta (Homo sapiens) (UniProt P48730).
Assay [5] has as its target Glycogen synthase kinase-3 beta (Homo sapiens) (UniProt P49841).
In assay [6] the target is Mitogen-activated protein kinase 1 (Homo sapiens) (UniProt P28482).
Assay [7] deals with T1, Aurora kinase A (Homo sapiens) (UniProt O14965).
T1 sequence (whole entry): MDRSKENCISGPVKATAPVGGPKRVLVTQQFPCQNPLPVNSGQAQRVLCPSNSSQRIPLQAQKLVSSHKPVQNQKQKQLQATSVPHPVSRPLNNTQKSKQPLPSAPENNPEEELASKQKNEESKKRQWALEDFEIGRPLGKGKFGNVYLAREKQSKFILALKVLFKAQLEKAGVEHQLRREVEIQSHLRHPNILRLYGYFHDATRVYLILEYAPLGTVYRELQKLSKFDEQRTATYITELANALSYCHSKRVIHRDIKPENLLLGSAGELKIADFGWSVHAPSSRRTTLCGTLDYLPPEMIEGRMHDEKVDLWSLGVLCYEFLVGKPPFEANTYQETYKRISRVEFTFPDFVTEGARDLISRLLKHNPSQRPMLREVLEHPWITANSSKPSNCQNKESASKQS

In assay [8] the target is T2, Transcription intermediary factor 1-alpha (Homo sapiens) (UniProt O15164).
T2 sequence (whole entry): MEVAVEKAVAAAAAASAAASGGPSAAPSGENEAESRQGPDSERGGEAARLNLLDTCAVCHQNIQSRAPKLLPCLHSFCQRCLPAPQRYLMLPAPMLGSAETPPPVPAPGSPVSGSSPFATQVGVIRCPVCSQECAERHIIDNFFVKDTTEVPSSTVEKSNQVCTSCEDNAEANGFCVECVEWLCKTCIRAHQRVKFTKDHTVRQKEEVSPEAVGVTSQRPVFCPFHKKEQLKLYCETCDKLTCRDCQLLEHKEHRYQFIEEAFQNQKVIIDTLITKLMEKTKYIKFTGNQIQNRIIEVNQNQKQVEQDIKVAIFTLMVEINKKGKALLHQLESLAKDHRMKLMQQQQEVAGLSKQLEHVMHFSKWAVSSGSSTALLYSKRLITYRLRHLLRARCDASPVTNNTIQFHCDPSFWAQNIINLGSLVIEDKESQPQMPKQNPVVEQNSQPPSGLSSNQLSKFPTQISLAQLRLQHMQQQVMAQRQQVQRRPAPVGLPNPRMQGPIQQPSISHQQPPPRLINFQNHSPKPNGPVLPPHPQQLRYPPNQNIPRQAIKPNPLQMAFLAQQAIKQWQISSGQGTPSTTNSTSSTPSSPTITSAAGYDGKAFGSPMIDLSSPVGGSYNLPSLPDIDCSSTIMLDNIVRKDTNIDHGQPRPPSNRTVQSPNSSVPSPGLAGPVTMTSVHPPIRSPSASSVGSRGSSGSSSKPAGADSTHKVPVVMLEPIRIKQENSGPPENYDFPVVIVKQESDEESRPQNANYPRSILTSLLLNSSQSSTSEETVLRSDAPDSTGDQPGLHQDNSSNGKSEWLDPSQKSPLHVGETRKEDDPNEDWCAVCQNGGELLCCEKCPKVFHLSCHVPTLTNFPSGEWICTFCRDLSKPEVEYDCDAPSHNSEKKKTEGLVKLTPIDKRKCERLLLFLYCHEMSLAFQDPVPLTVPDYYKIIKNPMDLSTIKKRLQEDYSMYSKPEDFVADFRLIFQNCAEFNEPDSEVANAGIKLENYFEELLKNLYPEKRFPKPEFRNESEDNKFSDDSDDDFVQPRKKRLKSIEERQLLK

Sequence of Glycogen synthase kinase-3 beta (Homo sapiens) (P49841 whole entry, looked up): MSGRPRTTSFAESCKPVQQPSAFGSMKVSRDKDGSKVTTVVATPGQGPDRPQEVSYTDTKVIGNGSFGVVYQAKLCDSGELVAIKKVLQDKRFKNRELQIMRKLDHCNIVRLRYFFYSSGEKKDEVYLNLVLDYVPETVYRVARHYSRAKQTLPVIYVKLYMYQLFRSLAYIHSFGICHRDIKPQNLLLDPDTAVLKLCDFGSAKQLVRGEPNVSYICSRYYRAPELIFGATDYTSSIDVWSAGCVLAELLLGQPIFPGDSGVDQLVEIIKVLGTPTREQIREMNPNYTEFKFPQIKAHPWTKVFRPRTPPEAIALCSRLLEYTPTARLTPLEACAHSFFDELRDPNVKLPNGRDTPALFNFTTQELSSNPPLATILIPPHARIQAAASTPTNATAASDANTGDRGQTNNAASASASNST
Sequence of Mitogen-activated protein kinase 1 (Homo sapiens) (P28482 whole entry): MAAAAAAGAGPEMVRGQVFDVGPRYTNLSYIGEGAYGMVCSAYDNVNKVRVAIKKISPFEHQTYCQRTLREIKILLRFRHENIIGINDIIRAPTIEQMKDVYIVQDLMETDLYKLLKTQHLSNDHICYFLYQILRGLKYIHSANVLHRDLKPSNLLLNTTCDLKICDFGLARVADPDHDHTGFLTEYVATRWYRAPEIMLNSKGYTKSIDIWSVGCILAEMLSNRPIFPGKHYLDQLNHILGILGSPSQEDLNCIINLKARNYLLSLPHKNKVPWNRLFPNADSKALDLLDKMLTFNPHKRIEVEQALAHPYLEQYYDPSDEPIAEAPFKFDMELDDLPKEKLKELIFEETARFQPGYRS
Sequence of Tyrosine-protein kinase ABL1 (Homo sapiens) (P00519 whole entry): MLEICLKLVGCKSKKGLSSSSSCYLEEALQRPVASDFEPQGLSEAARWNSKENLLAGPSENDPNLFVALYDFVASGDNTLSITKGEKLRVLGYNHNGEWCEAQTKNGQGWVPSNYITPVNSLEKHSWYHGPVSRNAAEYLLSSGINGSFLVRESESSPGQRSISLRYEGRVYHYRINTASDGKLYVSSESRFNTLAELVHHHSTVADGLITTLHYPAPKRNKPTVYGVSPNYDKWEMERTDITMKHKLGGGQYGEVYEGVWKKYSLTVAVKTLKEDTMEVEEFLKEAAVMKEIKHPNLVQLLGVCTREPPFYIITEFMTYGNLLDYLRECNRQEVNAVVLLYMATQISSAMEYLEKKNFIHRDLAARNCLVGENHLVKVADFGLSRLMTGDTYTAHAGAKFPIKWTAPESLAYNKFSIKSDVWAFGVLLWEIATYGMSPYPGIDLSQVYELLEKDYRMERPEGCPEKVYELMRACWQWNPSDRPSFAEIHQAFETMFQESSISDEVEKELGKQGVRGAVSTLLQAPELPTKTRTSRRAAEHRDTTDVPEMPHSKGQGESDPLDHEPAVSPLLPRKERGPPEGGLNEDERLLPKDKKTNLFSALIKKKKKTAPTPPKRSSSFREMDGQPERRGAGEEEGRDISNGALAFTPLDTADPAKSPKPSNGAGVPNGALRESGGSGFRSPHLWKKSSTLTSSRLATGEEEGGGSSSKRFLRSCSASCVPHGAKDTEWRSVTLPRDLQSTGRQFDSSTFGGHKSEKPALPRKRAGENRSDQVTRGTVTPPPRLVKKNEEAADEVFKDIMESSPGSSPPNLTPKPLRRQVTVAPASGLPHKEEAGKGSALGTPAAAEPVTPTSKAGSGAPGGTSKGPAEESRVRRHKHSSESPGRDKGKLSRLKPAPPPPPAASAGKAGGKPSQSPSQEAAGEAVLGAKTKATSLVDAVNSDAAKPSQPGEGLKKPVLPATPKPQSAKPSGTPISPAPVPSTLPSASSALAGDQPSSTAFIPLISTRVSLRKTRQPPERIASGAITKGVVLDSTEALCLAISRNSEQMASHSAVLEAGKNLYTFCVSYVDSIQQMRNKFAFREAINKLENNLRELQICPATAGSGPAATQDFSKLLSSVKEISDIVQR
Sequence of Casein kinase I isoform delta (Homo sapiens) (P48730 whole entry, looked up, canonical isoform): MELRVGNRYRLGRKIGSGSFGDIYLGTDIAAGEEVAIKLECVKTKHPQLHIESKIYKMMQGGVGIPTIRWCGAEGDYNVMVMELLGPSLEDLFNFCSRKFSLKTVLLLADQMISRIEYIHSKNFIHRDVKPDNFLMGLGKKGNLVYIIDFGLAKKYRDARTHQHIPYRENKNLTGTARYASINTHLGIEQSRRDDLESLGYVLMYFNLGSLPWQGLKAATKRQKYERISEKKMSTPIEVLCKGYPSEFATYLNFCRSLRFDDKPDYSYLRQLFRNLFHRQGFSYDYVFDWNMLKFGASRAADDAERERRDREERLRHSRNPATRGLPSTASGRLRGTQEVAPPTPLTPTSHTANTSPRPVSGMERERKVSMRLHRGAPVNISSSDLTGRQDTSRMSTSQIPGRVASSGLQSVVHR

For `COc1ccc(-c2ccc3c(c2)COC3=O)n2nc(C3(C(=O)OCC(C)C)CC3)nc12`, the ΔTm in assay [1] is 0.4 °C; in assay [2], 2.58 °C; in assay [3] it was 0.54 °C; in assay [4] it was 0.04 °C; in assay [5], -0.38 °C; in assay [6] it was 1.36 °C. Moreover, the ΔTm in assay [7] was -1.67 °C; in assay [8], 0.5 °C.
With `CC(=O)N[C@@H](Cc1ccc(O)cc1)C(=O)N[C@H](C(=O)N[C@@H](C)C(=O)N[C@H](C=O)CC(=O)O)C(C)C`, the ΔTm in assay [1] was 0.25 °C; in assay [2], -2.08 °C; in assay [3], 0.16 °C; in assay [4] it was 0.05 °C; in assay [5], -0.9 °C; in assay [6] it was -0.12 °C. In addition, the figures for the ΔTm in assay [7] and in assay [8] were -1.08 °C and -0.33 °C, respectively.
In the case of `O=S(=O)(CSc1nnc(Br)n1Cc1ccc(Br)c2ccccc12)Nc1cccnc1`, the thermal shift (ΔTm) in assay [1] was 0.41 °C; in assay [2], -4.11 °C; in assay [3] it was -0.15 °C; in assay [4], -0.32 °C; in assay [5], -0.3 °C; in assay [6], 0.05 °C. Moreover, the ΔTm was -1.41 °C in assay [7] and -0.15 °C in assay [8].
With `COc1cc2c(NCC3CCN(C)CC3)cc(-c3ccc(C)o3)nc2cc1OCCCN1CCCC1`, the ΔTm is -0.17 °C in assay [1]; -1.85 °C in assay [2]; 0.22 °C in assay [3]; 0.3 °C in assay [4]; -1.71 °C in assay [5]; 0.07 °C in assay [6]. Moreover, the shift in melting temperature (ΔTm) is 0.46 °C in assay [7] and -1.43 °C in assay [8].
Regarding `COC1CCN(C(=O)c2cc(Cc3n[nH]c(=O)c4ccccc34)ccc2F)CC1`, the ΔTm in assay [1] is 0.56 °C; in assay [2], -2.02 °C; in assay [3], 0.16 °C; in assay [4], -0.31 °C; in assay [5] it was 0.09 °C; in assay [6], 0.51 °C. For the same compound, the ΔTm was -2.39 °C in assay [7] and -0.67 °C in assay [8].
`C[C@@H]1CN(Cc2ncccn2)C[C@H]1c1nc2c(cnn2C2CCOCC2)c(=O)[nH]1`: the shift in melting temperature (ΔTm) was 0.63 °C in assay [1]; -2.54 °C in assay [2]; 0.17 °C in assay [3]; -0.3 °C in assay [4]; 0.32 °C in assay [5]; 0.24 °C in assay [6]. The thermal shift (ΔTm) is -2.46 °C in assay [7] and 0.61 °C in assay [8].
On to `Cc1nc2ccccn2c1C(=O)CN1CCN(c2ccc(F)cn2)CC1`, for which the thermal shift (ΔTm) in assay [1] is -0.05 °C; in assay [2], 0.87 °C; in assay [3] it was 0.63 °C; in assay [4], -0.29 °C; in assay [5], -0.25 °C; in assay [6], 0.11 °C. Besides, the ΔTm in assay [7] was -1.47 °C; in assay [8], 0.7 °C.
With `CCN(CC)C(=O)/C(C#N)=C/c1cc(O)c(O)c([N+](=O)[O-])c1`, the ΔTm was 0.3 °C in assay [1]; 0.45 °C in assay [2]; 0.11 °C in assay [3]; -0.1 °C in assay [4]; -0.28 °C in assay [5]; 0.32 °C in assay [6]. For the same compound, the ΔTm in assay [7] was -0.58 °C; in assay [8] it was 0.24 °C.
Consider `N#Cc1c(N)[nH]c2cc(/C=C/c3cccc(F)c3)ccc12`, for which the ΔTm is 1.1 °C in assay [1]; 3.17 °C in assay [2]; 2.67 °C in assay [3]; -0.33 °C in assay [4]; -0.5 °C in assay [5]; 1.9 °C in assay [6]. Moreover, the ΔTm was determined as 0.33 °C in assay [7] and 1.03 °C in assay [8].
With `NC(=O)c1cnc(N[C@@H]2CCCC[C@@H]2N)nc1Nc1cccc(-n2nccn2)c1`, the ΔTm is 3.49 °C in assay [1]; -1.09 °C in assay [2]; 5.92 °C in assay [3]; 6.3 °C in assay [4]; 5.98 °C in assay [5]; 4.33 °C in assay [6]. The ΔTm was found to be 2.17 °C in assay [7] and 0.1 °C in assay [8].
On to `N[C@@H](CC(=O)N1CCN(C(c2ccc(F)cc2)c2ccc(F)cc2)CC1)C(=O)N1Cc2ccccc2C1`, for which the shift in melting temperature (ΔTm) in assay [1] was -0.03 °C; in assay [2], 0.11 °C; in assay [3], -3.61 °C; in assay [4], -0.26 °C; in assay [5], 0 °C; in assay [6], 0 °C. The shift in melting temperature (ΔTm) was 0 °C in assay [7] and -6.21 °C in assay [8].
With `O=C(Nc1c(Cl)cncc1Cl)c1ccc(OC(F)F)c(OCC2CC2)c1`, the shift in melting temperature (ΔTm) in assay [1] is 0.75 °C; in assay [2], -3.16 °C; in assay [3] it was 0.32 °C; in assay [4], -0.3 °C; in assay [5], 0.27 °C; in assay [6], 0.36 °C. For the same compound, the results for the thermal shift (ΔTm) in assay [7] and in assay [8] were -2.31 °C and 2.4 °C, respectively.
As to `COc1cccc(OC)c1S(=O)(=O)Nc1noc2cc(Cn3cccn3)cc(OC)c12`, the shift in melting temperature (ΔTm) is 0.73 °C in assay [1]; -2.01 °C in assay [2]; 0.06 °C in assay [3]; -0.03 °C in assay [4]; -1.16 °C in assay [5]; 0.02 °C in assay [6]. In addition, the figures for the ΔTm in assay [7] and in assay [8] were -0.5 °C and -1.5 °C, respectively.
As for `CCCc1nc(C)c2c(=O)nc(-c3cc(S(=O)(=O)N4CCN(CC)CC4)ccc3OCC)[nH]n12`, the ΔTm in assay [1] is 0.09 °C; in assay [2] it was 1.95 °C; in assay [3], 1 °C; in assay [4], 0.05 °C; in assay [5], -1.14 °C; in assay [6], 0.18 °C. The figures for the ΔTm in assay [7] and in assay [8] were -2.18 °C and 1.86 °C, respectively.
For `O=C(NCC1(c2nc(-c3ccccc3)cs2)CCOCC1)c1cccc(-c2noc(C(F)(F)F)n2)c1`, the thermal shift (ΔTm) is 0 °C in assay [1]; -2.25 °C in assay [2]; 0.39 °C in assay [3]; 0.15 °C in assay [4]; -0.34 °C in assay [5]; -4.88 °C in assay [6]. The ΔTm in assay [7] is -0.64 °C; in assay [8], -1.09 °C.
As for `O=C1CCc2cc(OCCCCc3nnnn3C3CCCCC3)ccc2N1`, the ΔTm was 0.01 °C in assay [1]; -0.81 °C in assay [2]; -0.24 °C in assay [3]; -0.48 °C in assay [4]; -0.04 °C in assay [5]; 0.01 °C in assay [6]. Further, the values for the shift in melting temperature (ΔTm) in assay [7] and in assay [8] were -1.24 °C and -0.24 °C, respectively.
As for `CC1=NN(c2ccc(C(=O)O)cc2)C(=O)/C1=C/c1ccc(-c2cc(C)c(C)cc2[N+](=O)[O-])o1`, the thermal shift (ΔTm) in assay [1] is 3.73 °C; in assay [2] it was -0.48 °C; in assay [3], 0.29 °C; in assay [4] it was 0.15 °C; in assay [5] it was 0.03 °C; in assay [6], 0.41 °C. The figures for the ΔTm in assay [7] and in assay [8] were -0.94 °C and -1.19 °C, respectively.
Turning to `Cn1cc(C(=O)Nc2ccc([C@@H]3C[C@H]3NCC3CC3)cc2)cn1`, the ΔTm in assay [1] was 0.52 °C; in assay [2], -3.07 °C; in assay [3] it was 0.01 °C; in assay [4], -0.16 °C; in assay [5], -0.77 °C; in assay [6], 0.06 °C. For the same compound, the figures for the shift in melting temperature (ΔTm) in assay [7] and in assay [8] were -2.24 °C and 0.47 °C, respectively.
As to `CCn1ncc2c(NC3CCOCC3)c(-c3nnc(Cc4sc(C)nc4C)o3)cnc21`, the shift in melting temperature (ΔTm) is 0.37 °C in assay [1]; -1.68 °C in assay [2]; -0.03 °C in assay [3]; 0.21 °C in assay [4]; -0.23 °C in assay [5]; 0.54 °C in assay [6]. The figures for the ΔTm in assay [7] and in assay [8] were -2.35 °C and 0.22 °C, respectively.
For `CC(=O)O[C@]1(C(C)=O)CC[C@H]2[C@@H]3CCC4=CC(=O)CCC4=C3[C@@H](c3ccc(N(C)C)cc3)C[C@@]21C`, the ΔTm in assay [1] is 0.29 °C; in assay [2], -2.72 °C; in assay [3], -0.32 °C; in assay [4], 0.22 °C; in assay [5] it was -0.83 °C; in assay [6] it was -0.05 °C. Also, the shift in melting temperature (ΔTm) in assay [7] is -1.14 °C; in assay [8] it was -1.79 °C.
For `Cc1cc(S(C)(=O)=O)c(S(C)(=O)=O)cc1C(=O)NC(=N)N`, the thermal shift (ΔTm) in assay [1] was 0.73 °C; in assay [2], -0.31 °C; in assay [3] it was 0.23 °C; in assay [4], -0.54 °C; in assay [5], 0.15 °C; in assay [6] it was 0.12 °C. The ΔTm was -1.63 °C in assay [7] and 0.34 °C in assay [8].
Regarding `Nc1ncnc2nc(-c3ccc(N4CCOCC4)nc3)cc(-c3cccc(Br)c3)c12`, the ΔTm in assay [1] is 4.32 °C; in assay [2], -3.54 °C; in assay [3], 0.07 °C; in assay [4], 2.63 °C; in assay [5], -0.95 °C; in assay [6], -0.25 °C. For the same compound, the results for the shift in melting temperature (ΔTm) in assay [7] and in assay [8] were 0.37 °C and 0.24 °C, respectively.
